Data: PubChem BioAssay (NCI)
This is part of a sample that, as a whole, favours compounds with a hit. Of some 79,000 tested, about 15% had one in any assay. Calls of active or inactive are those of the source. Rule as the data show it: active = growth inhibition above about 70%; inactive = the rest.

Assays:
[1] = NCI Yeast Anticancer Drug Screen. Data for the rad52 strain (AID 147);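 also: 0% = growth of vehicle-treated control cultures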; settings: S. cerevisiae rad52 mutant growth inhibition, hits give high values
How it was run: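 Screen used a yeast mutant impaired in DNA repair. After compound exposure, growth was measured. Values reflect inhibition compared with vehicle-treated cells.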

[2] = NCI Yeast Anticancer Drug Screen. Data for the wt1 strain (AID 149);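 also: 0% = growth of vehicle-treated wt1 cultures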; settings: S. cerevisiae wt1 strain (SPY 50644) growth inhibition, hits give high values
How it was run: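 wt1 strain grown with compound or vehicle; inhibition taken from the growth difference.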

[3] = NCI Yeast Anticancer Drug Screen. Data for the rad50EPP+ strain (AID 151);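 also: 0% = growth of vehicle-treated control cultures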; settings: S. cerevisiae rad50 mutant strain, hits give high values
How it was run: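 Exposing the rad50EPP+ strain to each compound, growth was compared with vehicle-only cultures to give inhibition.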

[4] = NCI Yeast Anticancer Drug Screen. Data for the mgt1 strain (AID 153); settings: S. cerevisiae mgt1 mutant growth inhibition, hits give high values
How it was run: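 Genetically defined yeast (mgt1) treated with compound; inhibition of growth expressed against vehicle-treated controls.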

[5] = NCI Yeast Anticancer Drug Screen. Data for the rad50 strain (AID 155);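 also: 0% = growth of vehicle-only cultures of the same strain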; settings: S. cerevisiae rad50 strain growth inhibition, hits give high values
How it was run: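 DNA repair mutant yeast, compound exposure, growth read-out; inhibition is taken relative to vehicle.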

[6] = NCI Yeast Anticancer Drug Screen. Data for the mec2-1 strain (AID 157); settings: S. cerevisiae mec2-1 strain, hits give high values
How it was run: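 Readout is yeast growth inhibition, normalised to vehicle-treated controls, in the mec2-1 strain exposed to compound.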

[7] = NCI Yeast Anticancer Drug Screen. Data for the rad14 strain (AID 159);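 also: 0% = growth of vehicle-treated control cultures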; settings: S. cerevisiae rad14 strain growth inhibition, hits give high values
How it was run: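 DNA repair-defective yeast, compound-exposed; % growth inhibition derived by comparison with vehicle-treated controls.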

[8] = NCI Yeast Anticancer Drug Screen. Data for the sgs1 mgt1 strain (AID 161);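 also: 0% = growth of cultures given vehicle only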; settings: S. cerevisiae sgs1 mgt1 strain, hits give high values
How it was run: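 Percent growth inhibition was derived by comparing compound-exposed mutant yeast with vehicle-exposed cultures. The strain carries alterations in DNA damage repair.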

[9] = NCI Yeast Anticancer Drug Screen. Data for the CLN2oe strain (AID 163);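 also: 0% = growth of vehicle-only control cultures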; settings: S. cerevisiae CLN2oe strain, hits give high values
How it was run: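 Values reflect how much compound exposure reduced yeast growth, referenced to vehicle-exposed cells. Assay organism is a strain with a defined genetic change affecting cell-cycle control.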

[10] = NCI Yeast Anticancer Drug Screen. Data for the cln2 rad14 strain (AID 165);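 also: 0% = growth equal to vehicle treated cultures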; settings: S. cerevisiae cln2 rad14 strain, hits give high values
How it was run: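 Relative to vehicle controls, growth inhibition of compound-treated cln2 rad14 yeast was recorded.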

[11] = NCI Yeast Anticancer Drug Screen. Data for the bub3 strain (AID 167); settings: S. cerevisiae bub3 mutant strain, hits give high values
How it was run: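 In this screen, a yeast mutant lacking normal mitotic checkpoint function is challenged with compound. Relative growth versus vehicle gives the inhibition value.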

[12] = NCI Yeast Anticancer Drug Screen. Data for the wt2 strain (AID 169);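 also: 0% = growth of vehicle-treated yeast cultures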; settings: S. cerevisiae wt2 strain growth inhibition, hits give high values
How it was run: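 Values express reduction in yeast growth under compound treatment, referenced to vehicle-treated cells.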

[13] = NCI Yeast Anticancer Drug Screen. Data for the mlh1 strain (AID 171);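 also: 0% = growth of vehicle-treated control cultures of the same strain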; settings: S. cerevisiae mlh1 strain growth inhibition, hits give high values
How it was run: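 Steps: expose the defined-mutant yeast strain to compound; expose a parallel culture to vehicle; measure growth; express compound effect as inhibition relative to the vehicle culture.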

[14] = NCI Yeast Anticancer Drug Screen. Data for the sgs1 strain (AID 173);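 also: 0% = growth of vehicle-only control cultures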; settings: S. cerevisiae sgs1 mutant, hits give high values
How it was run: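 Treat defined-mutant yeast with compound; measure growth; calculate inhibition relative to vehicle-treated cells.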

[15] = NCI Yeast Anticancer Drug Screen. Data for the mlh1 rad18 strain (AID 175); settings: S. cerevisiae mlh1 rad18 strain growth inhibition, hits give high values
How it was run: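 Test agents were incubated with a yeast strain of defined genotype (DNA damage repair defect). Inhibition of growth was derived by comparison with vehicle-exposed cultures.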

[16] = NCI Yeast Anticancer Drug Screen. Data for the rad18 strain (AID 177); settings: S. cerevisiae rad18 mutant growth inhibition, hits give high values
How it was run: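 A genetically defined yeast mutant impaired in DNA damage repair was treated with test compounds, then its growth was measured against cultures receiving vehicle alone.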

[17] = at 5.0 µM (retest, dose inferred, filed as 0.5)
[18] = at 50.0 µM (retest, dose inferred, filed as 5.0)

Measured: growth inhibition

S=C(Nc1ccc(Cl)cc1)SC1CCCCC1
active: [1]; at 33.0 µM 96% | [1]; at 100.0 µM 98% | [2]; at 33.0 µM 98% | [2]; at 100.0 µM 98% | [3]; at 33.0 µM 98% | [3]; at 100.0 µM 98% | [4]; at 33.0 µM 98% | [4]; at 100.0 µM 99% | [5]; at 11.0 µM 96% | [5]; at 33.0 µM 99% | [5]; at 50.0 µM 83.2% | [5]; at 100.0 µM 99% | [6]; at 11.0 µM 93% | [6]; at 33.0 µM 99% | [6]; at 50.0 µM 85.5% | [6]; at 100.0 µM 96% | [7]; at 33.0 µM 97% | [7]; at 100.0 µM 97% | [8]; [18] 79% | [8]; at 50.0 µM 86.5% | [9]; at 33.0 µM 96% | [9]; at 100.0 µM 99% | [10]; at 50.0 µM 87.7% | [11]; at 33.0 µM 93% | [11]; at 50.0 µM 83% | [11]; at 100.0 µM 98% | [12]; at 11.0 µM 78% | [12]; at 33.0 µM 99% | [12]; at 100.0 µM 98% | [13]; at 33.0 µM 98% | [13]; at 100.0 µM 99% | [14]; at 33.0 µM 98% | [14]; at 100.0 µM 98% | [15]; [18] 91% | [15]; at 50.0 µM 91.8% | [16]; at 33.0 µM 97% | [16]; at 100.0 µM 98%
inactive: [1]; at 1.2 µM 6% | [1]; at 3.7 µM 24% | [1]; at 11.0 µM 34% | [2]; at 1.2 µM 7% | [2]; at 3.7 µM 0% | [2]; at 11.0 µM 47% | [3]; at 1.2 µM 7% | [3]; at 3.7 µM 22% | [3]; at 11.0 µM 61% | [4]; at 1.2 µM 16% | [4]; at 3.7 µM 40% | [4]; at 11.0 µM 33% | [5]; at 1.2 µM -4% | [5]; at 3.7 µM 9% | [5]; [17] 12% | [5]; [18] 65% | [6]; at 1.2 µM -17% | [6]; at 3.7 µM 7% | [6]; [17] 1% | [6]; [18] 40% | [7]; at 1.2 µM -24% | [7]; at 3.7 µM -20% | [7]; at 11.0 µM 27% | [8]; [17] 18% | [9]; at 1.2 µM -2% | [9]; at 3.7 µM -7% | [9]; at 11.0 µM 43% | [10]; [17] -6% | [10]; [18] 31% | [11]; at 1.2 µM -18% | [11]; at 3.7 µM -36% | [11]; [17] 17% | [11]; at 11.0 µM 25% | [11]; [18] 51% | [12]; at 1.2 µM -35% | [12]; at 3.7 µM -22% | [13]; at 1.2 µM 4% | [13]; at 3.7 µM 19% | [13]; at 11.0 µM 50% | [14]; at 1.2 µM 0% | [14]; at 3.7 µM 2% | [14]; at 11.0 µM 51% | [15]; [17] -2% | [16]; at 1.2 µM -8% | [16]; at 3.7 µM -7% | [16]; at 11.0 µM 48%

CCCCCCCC1(N=[N+]=[N-])C(=O)c2ccccc2N(C)C1=O (stereo unspecified)
active: [1]; at 100.0 µM 75% | [2]; at 100.0 µM 73% | [5]; at 50.0 µM 79.3% | [5]; at 100.0 µM 74% | [6]; at 33.0 µM 72% | [6]; [18] 80% | [6]; at 50.0 µM 81.2% | [6]; at 100.0 µM 80% | [8]; [18] 71% | [8]; at 50.0 µM 79.5% | [9]; at 100.0 µM 79% | [10]; [18] 75% | [11]; [18] 83% | [13]; at 100.0 µM 78% | [14]; at 33.0 µM 71% | [14]; at 100.0 µM 85% | [15]; [18] 87% | [15]; at 50.0 µM 76.3% | [16]; at 100.0 µM 83%
inactive: [1]; at 1.2 µM 2% | [1]; at 3.7 µM 18% | [1]; at 11.0 µM 18% | [1]; at 33.0 µM 68% | [2]; at 1.2 µM 7% | [2]; at 3.7 µM 7% | [2]; at 11.0 µM 7% | [2]; at 33.0 µM 59% | [3]; at 1.2 µM 5% | [3]; at 3.7 µM 15% | [3]; at 11.0 µM 24% | [3]; at 33.0 µM 54% | [3]; at 100.0 µM 65% | [4]; at 1.2 µM -11% | [4]; at 3.7 µM -18% | [4]; at 11.0 µM -2% | [4]; at 33.0 µM 51% | [4]; at 100.0 µM 69% | [5]; at 1.2 µM -1% | [5]; at 3.7 µM 1% | [5]; [17] -4% | [5]; at 11.0 µM 13% | [5]; at 33.0 µM 67% | [5]; [18] 60% | [6]; at 1.2 µM -3% | [6]; at 3.7 µM -27% | [6]; [17] -1% | [6]; at 11.0 µM -2% | [7]; at 1.2 µM -23% | [7]; at 3.7 µM -20% | [7]; at 11.0 µM -20% | [7]; at 33.0 µM 39% | [7]; at 100.0 µM 63% | [8]; [17] -7% | [9]; at 1.2 µM 21% | [9]; at 3.7 µM 8% | [9]; at 11.0 µM 23% | [9]; at 33.0 µM 61% | [10]; [17] 30% | [10]; at 50.0 µM 68.7% | [11]; at 1.2 µM -9% | [11]; at 3.7 µM -17% | [11]; [17] 3% | [11]; at 11.0 µM -15% | [11]; at 33.0 µM 52% | [11]; at 50.0 µM 64.5% | [11]; at 100.0 µM 69% | [12]; at 1.2 µM 13% | [12]; at 3.7 µM 16% | [12]; at 11.0 µM 20% | [12]; at 33.0 µM 57% | [12]; at 100.0 µM 67% | [13]; at 1.2 µM 20% | [13]; at 3.7 µM 10% | [13]; at 11.0 µM 18% | [13]; at 33.0 µM 61% | [14]; at 1.2 µM 9% | [14]; at 3.7 µM 14% | [14]; at 11.0 µM 20% | [15]; [17] 0% | [16]; at 1.2 µM 18% | [16]; at 3.7 µM 12% | [16]; at 11.0 µM 20% | [16]; at 33.0 µM 67%
